The values that follow come from PubChem BioAssay (NCI).

Among the test systems are EKVX NSCLC; SN12C renal; UO-31 renal; TK-10 renal; ACHN renal; CAKI-1 renal; A498 renal; CCRF-CEM leukemia; MOLT-4 leukemia; SR leukemia.
What all share (test): NCI-60 one-dose screen, 48 h (100 = growth as untreated, 0 = no growth, -100 = all killed)
What all share (settings): 10 µM unless noted

The structures appear in SMILES notation. Compounds without any hit were thinned out: in the full panel of roughly 83,000, 20% have a hit.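 Results are percent growth after 48 hours of single-concentration exposure. 100 means growth as in untreated cells, lower positive values show inhibition; negative values down to -100 show cell death.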 Values without a mark were called inactive. The source made the active and inactive calls. Rule for the calls: active = growth percent below 10; inactive = the rest.

Turning to `C=Cc1nn2c(CCC(=O)c3nc4ccccc4[nH]3)nnc2s1`, the growth was 106% with EKVX NSCLC; 101% in the assay on SN12C renal; 76.2% with UO-31 renal; 131% in the assay with TK-10 renal; 96.2% with ACHN renal; 96.7% with CAKI-1 renal. The results for the growth in the assay with A498 renal, with CCRF-CEM leukemia and in the assay with MOLT-4 leukemia were 135%, 104% and 102%, respectively.
As for `CCCCCCCCCCC[C@@H](C[C@H]1OC(=O)[C@H]1CCCCCC)OC(=O)[C@@H](CC(C)C)NC=O`, the growth with EKVX NSCLC was 95.6%; in the assay on SN12C renal, 43.9%; with UO-31 renal, 19%; in the assay with TK-10 renal, 94.7%; with ACHN renal it was 62.7%; in the assay on CAKI-1 renal it was 54.7%. Moreover, the figures for the growth with A498 renal, with CCRF-CEM leukemia and with MOLT-4 leukemia were 84.5%, 27.6% and 13.1%, respectively.
Consider `O=C(c1nn(-c2ccc(Cl)cc2)cc1O)n1nc(C(F)(F)F)cc1-c1ccccc1`, for which the growth in the assay on EKVX NSCLC is 31.5%; in the assay with SN12C renal, 45.9%; with UO-31 renal, 37%; with TK-10 renal it was 69.3%; in the assay on ACHN renal, 38.8%; in the assay on CAKI-1 renal, -20.6% (active). Besides, the growth in the assay on A498 renal is 76%; in the assay on CCRF-CEM leukemia, 0.973% (active); in the assay with MOLT-4 leukemia, 13.1%; with SR leukemia, -30.4% (active).
On to `Cc1nn(-c2ccccc2)c2c1oc(=O)c1cc(Cl)ccc12`, for which the growth in the assay with EKVX NSCLC is 93.2%; in the assay with SN12C renal, 101%; in the assay with UO-31 renal, 102%; in the assay with TK-10 renal, 111%; in the assay on ACHN renal it was 101%; in the assay on CAKI-1 renal it was 84.9%. Besides, the values for the growth with A498 renal, with CCRF-CEM leukemia and with MOLT-4 leukemia were 90.9%, 98.1% and 134%, respectively.
For the molecule `COC1CC2CCC(C)C(O)(O2)C(=O)C(=O)N2CCCCC2C(=O)OC(C(C)CC2CCC(O)C(OC)C2)CC(=O)C(C)C=C(C)C(O)C(OC)C(=O)C(C)CC(C)/C=C/C=C/C=C1C` (stereo unspecified), the growth in the assay with EKVX NSCLC was 30.3%; in the assay with SN12C renal, 48.2%; in the assay on UO-31 renal, 21.5%; with TK-10 renal, 49.7%; with ACHN renal it was 40.3%; in the assay on CAKI-1 renal it was 49%. Also, the growth was -5.92% (active) with A498 renal, 37.9% in the assay on CCRF-CEM leukemia and 21.4% in the assay on MOLT-4 leukemia.
As to `O=C1CN(CO)C(=O)CN1CO`, the growth in the assay with EKVX NSCLC was 114%; in the assay on SN12C renal it was 99.3%; in the assay with UO-31 renal it was 87.7%; in the assay on TK-10 renal, 124%; with ACHN renal, 97.6%; with CAKI-1 renal, 94.8%. The growth in the assay on A498 renal was 94%; in the assay with CCRF-CEM leukemia, 92.8%; with MOLT-4 leukemia it was 105%.
In the case of `Cc1cc(C)n(C(=O)c2nn(-c3ccc(Cl)cc3)cc2O)n1`, the growth in the assay with EKVX NSCLC is 66.8%; with SN12C renal it was 25.6%; in the assay with UO-31 renal, 13.7%; with TK-10 renal it was 35.7%; with ACHN renal it was 33.4%; in the assay with CAKI-1 renal, 77.6%. For the same molecule, the values for the growth in the assay with A498 renal, in the assay with CCRF-CEM leukemia and in the assay with MOLT-4 leukemia were 56.2%, 13% and 9.99% (active), respectively.
In the case of `CN(CC(=O)N(Cc1ccc(C2CCCCC2)cc1)c1ccc(C(=O)O)cc1)S(=O)(=O)c1c(F)c(F)c(F)c(F)c1F`, the growth in the assay with EKVX NSCLC is 92.1%; with SN12C renal it was 19%; in the assay with UO-31 renal it was 81.2%; in the assay on TK-10 renal it was 102%; in the assay on ACHN renal it was 68.7%; with CAKI-1 renal, 89.9%. Besides, the growth was 93.4% in the assay on A498 renal, -28.2% (active) in the assay with CCRF-CEM leukemia and -15.9% (active) in the assay on MOLT-4 leukemia.
Turning to `COc1ccc2c(c1)nc(N)c1c3ccccc3cn21`, the growth in the assay on EKVX NSCLC was 72.7%; in the assay on SN12C renal it was 89.6%; in the assay with UO-31 renal, 59%; with TK-10 renal it was 125%; with ACHN renal, 81.1%; in the assay on CAKI-1 renal, 68.5%. For the same molecule, the values for the growth in the assay on A498 renal, in the assay with CCRF-CEM leukemia and with MOLT-4 leukemia were 75.2%, 74.5% and 73.8%, respectively.
For the molecule `Cn1cc(-c2csc(-c3c[nH]c4ncccc34)n2)c2cc(F)cnc21`, the growth was 51.9% with EKVX NSCLC; 78.1% with SN12C renal; 55.6% with UO-31 renal; 54.3% in the assay with TK-10 renal; 53.3% in the assay on ACHN renal; 45.1% in the assay on CAKI-1 renal. Moreover, the growth with A498 renal was 70.4%; in the assay on CCRF-CEM leukemia, 66.1%; in the assay on MOLT-4 leukemia, 80.5%.
Take `O=C1CC(=O)N(c2ccccc2)O1`: the growth with EKVX NSCLC was 108%; in the assay with SN12C renal, 94.9%; in the assay with UO-31 renal, 61.7%; in the assay on TK-10 renal, 122%; in the assay on ACHN renal, 97.4%; with CAKI-1 renal, 94.8%. Also, the growth was 94.6% in the assay on A498 renal, 110% in the assay on CCRF-CEM leukemia, 114% in the assay on MOLT-4 leukemia and 110% in the assay on SR leukemia.
As for `CCN1C2=C(SC(=S)C1=C1SC(C(=O)OC)=C(C(=O)OC)S1)SC(=Nc1ccc(OC)cc1)C2=O`, the growth with EKVX NSCLC was 34.7%; in the assay with SN12C renal it was -11.8% (active); with UO-31 renal it was -73% (active); in the assay with TK-10 renal it was 30.3%; in the assay with ACHN renal, -74.3% (active); in the assay with CAKI-1 renal, -38.4% (active). Also, the growth is 46% in the assay with A498 renal, 4.67% (active) in the assay with CCRF-CEM leukemia, 13.2% in the assay with MOLT-4 leukemia and 19.2% in the assay with SR leukemia.
Regarding `COc1cc2c(cc1OC)C1CCN3C(=O)CCC3N1CC2` (stereo unspecified), the growth is 114% in the assay with EKVX NSCLC; 109% in the assay on SN12C renal; 99.7% in the assay with UO-31 renal; 104% in the assay with TK-10 renal; 102% with ACHN renal; 115% in the assay with CAKI-1 renal. In addition, the growth in the assay with A498 renal was 104%; in the assay on CCRF-CEM leukemia, 102%; in the assay on MOLT-4 leukemia, 97.3%; with SR leukemia, 95.8%.
On to `CSc1ccc2c(c1)N(CCC1CCCCN1C)c1ccccc1S2` (stereo unspecified), for which the growth is 67.5% in the assay on EKVX NSCLC; 48% in the assay on SN12C renal; 28.2% in the assay with UO-31 renal; 66.4% in the assay on TK-10 renal; 25.8% with ACHN renal; 32.9% in the assay with CAKI-1 renal. In addition, the growth was 84% in the assay on A498 renal, 35.3% with CCRF-CEM leukemia, 40.5% in the assay on MOLT-4 leukemia and 14.2% in the assay with SR leukemia.
